Assay results as given in PubChem BioAssay AID2588 (National Center for Advancing Translational Sciences (NCATS), 2010).
Records with an inconclusive call do not appear. A number with no mark means an inactive call. Calls of active or inactive are those of the source. The call rests on the fitted dose curve; in most records, active means well fitted inhibition curve with a large enough effect; inconclusive means small, poorly fitted or top-dose-only effect, or effect the other way; inactive means flat fitted curve, though single readings scatter.

Target: Lysosomal acid glucosylceramidase (Homo sapiens) (UniProt P04062)
Test: qHTS Assay for Inhibitors and Activators of N370S glucocerebrosidase as a Potential Chaperone Treatment of Gaucher Disease: Activity in Non-Mutant Spleen Homogenate Using a Red Fluorescent Substrate
Conditions: red fluorogenic substrate GCase activity; series mostly up to 50.2 µM; activity change, negative = inhibition: at the top concentration
Source text: NIH Chemical Genomics Center [NCGC]
NIH Molecular Libraries Probe Production Centers Network [MLPCN]
Assay Submitter (PI): Wei Zheng
Glucocerebrosidase (GC) catalyzes the hydrolysis of beta-glucocerebroside to glucose and ceramide in lysosomes. Mutations in the glucocerebrosidase gene result in Gaucher disease, an autosomal recessive lysosomal storage disorder. Many of the mutations encountered in patients with Gaucher disease are missense alterations that may cause misfolding, decreased stability and/or mistrafficking of this lysosomal protein. […] These inhibitors include iminosugar analogs and three non-iminosugar inhibitors identified from a previous HTS of 62,000 compounds with the wild type recombinant enzyme. However, the enhancement of enzyme activity by the chaperone action of an enzyme inhibitor must be balanced against the direct inhibition of the enzyme. An enzyme activator could also function as a chaperone by binding to the enzyme and helping to correct its misfolding and mistrafficking. While activators for GC have not yet been identified, they may have better therapeutic potential than inhibitors. Therefore the discovery and development of chemical activators may provide a new strategy for the chaperone therapy.
We have optimized a new assay using N370S mutant GC derived from the spleen of a Gaucher patient. […] In addition, the MLPCN compound library has expanded, which increases the chance of finding new and better probes.
This confirmation assay tests for compound activity in spleen homogenate containing wildtype enzyme using an alternate resorufin-based substrate.
NCGC Assay Protocol Summary:
This is a fluorogenic enzyme assay with resorufin-beta-D-glucopyranoside as the substrate and wildtype glucocerebrosidase from human spleen homogenate as the enzyme preparation. Upon the hydrolysis of this fluorogenic substrate, the resulting product, […] which can be detected by a standard fluorescence plate reader. Data were normalized to the controls for basal activity (without enzyme) and 100% activity (with enzyme). The AC50 values were determined from concentration-response data modeled with the standard Hill equation.
Assay buffer: 50 mM citric acid (titrated with potassium phosphate to pH 5.0), 100 mM potassium chloride, 10 mM sodium chloride, 1 mM magnesium chloride, 0.01% Tween-20.
1536-well assay protocol:
(1) Add 2 ul/well of spleen homogenate (27 ug final)
(2) Add 23 nL compounds in DMSO solution. The final titration was 0.5 nM to 58 uM.
(3) Add 2 ul of substrate (1 mM final)
(4) Incubate at 37C for 40 min.
(5) Add 2 ul stop solution (1M NaOH and 1M Glycine mixture, pH 10)
(6) Detect the assay plate in a ViewLux plate reader (PerkinElmer) with Ex=365 nm and Em=440nm.
Keywords: Glucocerebrosidase, beta-glucosidase, Gaucher Disease, pharmacological chaperone, chaperone therapy, high throughput screening, glucocerebrosidase inhibitor, MLSMR, MLSCN, NIH Roadmap, qHTS and NCGC

Chain of Lysosomal acid glucosylceramidase (Homo sapiens) (P04062 whole entry, looked up): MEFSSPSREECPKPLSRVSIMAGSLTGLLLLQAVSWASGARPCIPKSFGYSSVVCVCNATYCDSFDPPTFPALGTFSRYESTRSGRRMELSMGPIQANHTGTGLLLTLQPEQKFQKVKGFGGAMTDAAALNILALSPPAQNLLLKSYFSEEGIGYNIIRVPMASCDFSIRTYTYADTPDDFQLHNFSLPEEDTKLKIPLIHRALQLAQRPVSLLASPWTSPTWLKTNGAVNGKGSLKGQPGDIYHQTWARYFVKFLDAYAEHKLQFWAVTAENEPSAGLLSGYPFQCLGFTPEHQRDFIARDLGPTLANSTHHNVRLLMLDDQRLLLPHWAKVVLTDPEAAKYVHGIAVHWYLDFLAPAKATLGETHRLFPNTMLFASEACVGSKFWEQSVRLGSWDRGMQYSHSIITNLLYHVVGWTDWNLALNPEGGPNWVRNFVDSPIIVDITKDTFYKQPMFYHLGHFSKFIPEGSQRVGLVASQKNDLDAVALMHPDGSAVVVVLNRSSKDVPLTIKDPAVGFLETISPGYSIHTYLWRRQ

Row | SMILES | activity change, negative = inhibition [%] | Potency
1 | CCCCNC(=O)c1ccc(NS(=O)(=O)c2ccccc2)cc1 | 7.92 | 
2 | O=S(=O)(c1ccc(Cl)cc1)N1CCN(c2nc(-c3ccc(Cl)cc3)nc3ccccc23)CC1 | 13.2 | 
3 | c1ccc2c(NCC3CCCO3)nc(N3CCOCC3)nc2c1 (stereo not given) | 6.48 | 
4 | COc1cccc(CN(C)c2nc(-c3cccs3)nc3ccccc23)c1 |  | 2 µM (active)
5 | O=S(=O)(c1ccccc1Cl)N1CCN(c2nc(-c3cccs3)nc3ccccc23)CC1 |  | 0.794 µM (active)
6 | N#Cc1ccc(S(=O)(=O)N2CCN(c3nc(-c4cccs4)nc4ccccc34)CC2)cc1 |  | 0.794 µM (active)
7 | N#Cc1ccccc1S(=O)(=O)N1CCN(c2nc(-c3cccs3)nc3ccccc23)CC1 |  | 1.12 µM (active)
8 | Cc1ccc(S(=O)(=O)Nc2ccc(C(=O)NCc3ccccc3)cc2)cc1 | -9.87 | 
9 | COc1cc(OC)cc(C(=O)N[C@H](C(=O)OCC(=O)Nc2cccc(F)c2)C(C)C)c1 | -8.09 | 
10 | COC(=O)c1ccccc1NC(=O)c1ccc2c(c1)C(=O)N(Cc1ccccc1)C2=O | 8.05 | 
11 | CC(=O)c1ccc(S(=O)(=O)N2CCN(c3nc(-c4cccs4)nc4ccccc34)CC2)cc1 |  | 1.12 µM (active)
12 | CC(C)(C)c1ccc(S(=O)(=O)N2CCN(c3nc(-c4cccs4)nc4ccccc34)CC2)cc1 |  | 1.12 µM (active)
13 | O=S(=O)(c1ccc2c(c1)CCCC2)N1CCN(c2nc(-c3cccs3)nc3ccccc23)CC1 |  | 0.282 µM (active)
14 | O=S(=O)(c1ccccc1)N1CCN(c2nc(-c3ccc(F)cc3)nc3cc(Cl)ccc23)CC1 | 6.43 | 
15 | CCN(CC)c1ccc(C(=O)Nc2ccc3nc(N4CCOCC4)cc(C)c3c2)cc1 |  | 10 µM (active)
16 | COc1cccc(NC(=O)CSc2nc3ccccc3c(=O)n2Cc2cccs2)c1 | -11.8 | 
17 | CC(=O)Nc1ccc(NC(=O)COc2ccccc2C(=O)Nc2cccc(Cl)c2Cl)cc1 | -15.2 | 
18 | O=S(=O)(c1ccc(F)cc1)N1CCN(c2nc(-c3cccc(Br)c3)nc3ccccc23)CC1 | -2.28 | 
19 | Cc1ccccc1-c1nccc(NCc2cccs2)n1 |  | 14.1 µM (active)
20 | COc1ccccc1C(=O)COC(=O)c1ccccc1OCC(=O)Nc1ccc(SC(F)F)cc1 | 3.84 | 
